The values below come from publication PMC8384837, “Expanding the binding specificity for RNA recognition by a PUF domain”.

Changes are numbered by the printed parent chain.

Test in all cases: yeast three-hybrid, YBZ-1, SC-Leu-His + 0.5 mM 3-AT, 4 days
Holding throughout (details): tags: N-Gal4 AD-HA kept; label: inside an RPR1-promoter hybrid RNA with tandem MS2 sites; ssRNA

The target in one assay is PUM1 PUF domain R3-RAA (Homo sapiens, UniProt Q14671 828-1176, C935R;R936A;Q939A). In a few lines: (§1)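 The interaction score is the log change in how often each variant appears, from input to selection. Frequencies came from PCR-amplified, Illumina-sequenced repeat regions of Pumilio-1 PUF domain libraries grown in strain YBZ-1 (LexA–MS2 coat fusion, HIS3 reporter) alongside matching RNA elements. Input plates were SC-Leu and selection plates were SC-Leu-His + 0.5 mM 3-AT, each for four days, and the log2 calculation used a pseudocount of 1 where a variant was absent.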

The next assay deals with PUM1 PUF domain R8-SWE (Homo sapiens, UniProt Q14671 828-1176, N1122S;Y1123W;Q1126E). Put shortly: as §1
Assay [1] has as its target T1, PUM1 PUF domain R6-SWD R7-NPG (Homo sapiens, UniProt Q14671 828-1176, N1043S;Y1044W;Q1047D;S1079N;N1080P;E1083G).
T1 sequence: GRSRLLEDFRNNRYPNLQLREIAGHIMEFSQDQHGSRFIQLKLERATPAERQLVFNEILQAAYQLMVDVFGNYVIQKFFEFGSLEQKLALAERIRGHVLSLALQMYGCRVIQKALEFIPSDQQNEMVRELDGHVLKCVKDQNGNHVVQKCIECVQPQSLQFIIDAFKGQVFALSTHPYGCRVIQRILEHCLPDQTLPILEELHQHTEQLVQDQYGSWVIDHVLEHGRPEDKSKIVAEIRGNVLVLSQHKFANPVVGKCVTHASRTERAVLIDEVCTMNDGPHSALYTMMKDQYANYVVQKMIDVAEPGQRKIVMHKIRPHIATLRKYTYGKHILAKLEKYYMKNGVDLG
Put shortly:
as §1

The target of another assay is PUM1 PUF domain R5-RYT (Homo sapiens, UniProt Q14671 828-1176, C1007R;R1008Y;Q1011T). In a few lines: as §1
The next assay addresses T2, PUM1 PUF domain R6-MYL (Homo sapiens, UniProt Q14671 828-1176, N1043M;Q1047L).
T2 sequence: T1 sequence with S216M, W217Y, D220L, N252S, P253N, G256E
In a few lines:
as §1

A further assay addresses PUM1 PUF domain R4-LHW (Homo sapiens, UniProt Q14671 828-1176, N971L;Q975W). In a few lines:
as §1

The target of another assay is T3, PUM1 PUF domain R6-KFS (Homo sapiens, UniProt Q14671 828-1176, N1043K;Y1044F;Q1047S).
T3 sequence: T1 sequence with S216K, W217F, D220S, N252S, P253N, G256E
In a few lines:
as §1

The next assay deals with PUM1 PUF domain R4-EHA (Homo sapiens, UniProt Q14671 828-1176, N971E;Q975A). In a few lines:
as §1

The next assay addresses PUM1 PUF domain R5-GKH (Homo sapiens, UniProt Q14671 828-1176, C1007G;R1008K;Q1011H). In a few lines: as §1
Another assay concerns the target PUM1 PUF domain R5-NDG (Homo sapiens, UniProt Q14671 828-1176, C1007N;R1008D;Q1011G). Put shortly:
as §1

As for “GGCUAGAACUAGUGGAUCCCCCGGCGCCCGGCGGCUCGAGCCCGGGUAAGUGUAAUUAGUCUGCAUGCCGCCGGGCGCCAUGCCUGCAGGUCGACUCUAGAAAACAUG”, the binding signal with PUM1 PUF domain R3-RAA was 3.66 log2 enrichment (interaction score).
Regarding “GGCUAGAACUAGUGGAUCCCCCGGCGCCCGGCGGCUCGAGCCCGGGUAAGCGUAAAUAGUCUGCAUGCCGCCGGGCGCCAUGCCUGCAGGUCGACUCUAGAAAACAUG”, the binding signal in the assay with PUM1 PUF domain R8-SWE was 2.43 log2 enrichment (interaction score).
For “GGCUAGAACUAGUGGAUCCCCCGGCGCCCGGCGGCUCGAGCCCGGGUAAGUUGAAAUAGUCUGCAUGCCGCCGGGCGCCAUGCCUGCAGGUCGACUCUAGAAAACAUG”, in [1], the binding signal is 5.9 log2 enrichment (interaction score).
For the sequence “GGCUAGAACUAGUGGAUCCCCCGGCGCCCGGCGGCUCGAGCCCGGGUAAGUGUAAAUAGUCUGCAUGCCGCCGGGCGCCAUGCCUGCAGGUCGACUCUAGAAAACAUG”, the binding signal in the assay with PUM1 PUF domain R5-RYT is 1.24 log2 enrichment (interaction score); with PUM1 PUF domain R6-MYL, 4.67 log2 enrichment (interaction score); with PUM1 PUF domain R4-LHW it was 3.75 log2 enrichment (interaction score); in the assay with PUM1 PUF domain R6-KFS it was 3.11 log2 enrichment (interaction score).
Take “GGCUAGAACUAGUGGAUCCCCCGGCGCCCGGCGGCUCGAGCCCGGGUAAGUGUAUAUAGUCUGCAUGCCGCCGGGCGCCAUGCCUGCAGGUCGACUCUAGAAAACAUG”: the binding signal with PUM1 PUF domain R4-EHA is 2.96 log2 enrichment (interaction score).
For “GGCUAGAACUAGUGGAUCCCCCGGCGCCCGGCGGCUCGAGCCCGGGUAAGUGUUAAUAGUCUGCAUGCCGCCGGGCGCCAUGCCUGCAGGUCGACUCUAGAAAACAUG”, the values for the binding signal with PUM1 PUF domain R5-GKH, with PUM1 PUF domain R5-RYT and with PUM1 PUF domain R5-NDG were 3.15 log2 enrichment (interaction score), 3.93 log2 enrichment (interaction score) and 3.34 log2 enrichment (interaction score), respectively.
